Molecules are shown by their SMILES. Among all 310,000 compounds or so, about 14,000 (4.5%) showed an effect of 50% or more. Effects have a minus sign here. The sample holds strong results, similar compounds and a random draw of the others, so the mix is not that of the screen.
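Note: peak tail current of the secondary pulse compared with the same well before compound.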

Sequence of human ether-à-go-go-related gene (hERG) potassium channel (Q12809 whole entry, looked up): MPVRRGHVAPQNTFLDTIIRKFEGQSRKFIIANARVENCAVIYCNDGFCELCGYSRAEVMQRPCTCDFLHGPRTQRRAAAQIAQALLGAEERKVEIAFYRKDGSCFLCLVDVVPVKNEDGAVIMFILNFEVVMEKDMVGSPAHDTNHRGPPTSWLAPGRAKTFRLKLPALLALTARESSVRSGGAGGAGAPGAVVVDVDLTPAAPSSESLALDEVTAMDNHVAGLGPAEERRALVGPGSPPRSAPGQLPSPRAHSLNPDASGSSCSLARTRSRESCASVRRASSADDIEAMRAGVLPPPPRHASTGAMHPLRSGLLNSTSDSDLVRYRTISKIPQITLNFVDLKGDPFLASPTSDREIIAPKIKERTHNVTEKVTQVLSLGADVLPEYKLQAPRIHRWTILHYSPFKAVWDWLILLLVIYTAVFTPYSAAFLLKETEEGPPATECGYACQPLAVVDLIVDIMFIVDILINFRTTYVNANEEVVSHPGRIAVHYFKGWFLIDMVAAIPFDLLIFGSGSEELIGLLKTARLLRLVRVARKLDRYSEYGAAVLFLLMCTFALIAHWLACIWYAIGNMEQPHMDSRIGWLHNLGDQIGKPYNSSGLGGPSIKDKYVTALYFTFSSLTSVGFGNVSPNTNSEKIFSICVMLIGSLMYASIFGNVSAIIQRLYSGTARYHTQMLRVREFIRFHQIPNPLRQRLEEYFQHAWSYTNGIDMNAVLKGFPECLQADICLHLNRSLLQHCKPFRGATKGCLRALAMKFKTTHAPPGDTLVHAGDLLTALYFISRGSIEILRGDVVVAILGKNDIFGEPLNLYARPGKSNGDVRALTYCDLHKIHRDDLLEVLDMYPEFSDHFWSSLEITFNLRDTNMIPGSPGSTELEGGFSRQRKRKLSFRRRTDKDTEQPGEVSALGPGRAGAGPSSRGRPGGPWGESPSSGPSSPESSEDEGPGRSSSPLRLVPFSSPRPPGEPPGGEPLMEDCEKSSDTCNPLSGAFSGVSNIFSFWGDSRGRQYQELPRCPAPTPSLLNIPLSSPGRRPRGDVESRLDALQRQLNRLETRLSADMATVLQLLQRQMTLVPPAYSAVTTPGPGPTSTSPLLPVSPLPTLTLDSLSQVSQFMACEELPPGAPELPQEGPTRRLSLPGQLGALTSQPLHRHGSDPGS

This test addresses human ether-à-go-go-related gene (hERG) potassium channel (human, UniProt Q12809). The test can be described thus: primary screen, population patch clamp on CHO cells stably expressing hERG; higher = less effect of the substance.
As for `Cc1cnc(NC(=O)c2c(-c3ccccc3)noc2C)s1`, the “hERG current change (%, negative = inhibition) at 10uM” value is on record as -2.27%.

As to `Cc1nc2ccc(Cl)cc2c(-c2ccccc2)c1C(=O)N(C)C.Cl`, the “hERG current change (%, negative = inhibition) at 10uM” value is -5.56%.

In the case of `O=C(c1ccc(S(=O)(=O)NCc2ccco2)cc1)N1CCN(Cc2ccccc2)CC1`, the “hERG current change (%, negative = inhibition) at 10uM” value is on record as 2.86%.

As for `N/C(Cc1ccc(Cl)cc1Cl)=N\OC(=O)Cc1ccccc1`, the “hERG current change (%, negative = inhibition) at 10uM” value turned out to be 7.08%.

On to `OCCC1CN(Cc2cccc3c2OCO3)CCN1C1CCCC1` (stereo not drawn), for which the “hERG current change (%, negative = inhibition) at 10uM” value stood at -20.4%.

Regarding `COc1ccc(CN2C(=O)c3cccnc3C2=O)cc1S(=O)(=O)N1CCCC(C)C1` (stereo not drawn), the “hERG current change (%, negative = inhibition) at 10uM” value is given as -0.978%.

`CCCC(=O)Nc1ccc2c(c1)nc(CN1CCCCC1)n2C`: the “hERG current change (%, negative = inhibition) at 10uM” value is on record as 2.55%.

As to `Cc1c(Cl)cccc1NC(=S)NC1CCCC1`, the “hERG current change (%, negative = inhibition) at 10uM” value was -5.1%.

For the compound `COc1ccc(/C(C)=N\n2cnnc2)cc1`, the “hERG current change (%, negative = inhibition) at 10uM” value is 6.86%.

Consider `Cc1ccccc1NC(=O)c1cccc2nc3ccccc3nc12`, for which the “hERG current change (%, negative = inhibition) at 10uM” value is given as 13.8%.

Take `CC(C)(C)c1ccccc1NC(=O)CN1C(=O)NC2(CCCC2)C1=O`: the “hERG current change (%, negative = inhibition) at 10uM” value was 1.01%.

For `O=C(NCCCN1CCOCC1)c1cc(-c2ccc(Cl)s2)nc2ccccc12`, the “hERG current change (%, negative = inhibition) at 10uM” value is given as -44.1%.

For the compound `COc1ccc(CCNC(=O)CCCCCN2C(=O)c3ccccc3C2=O)cc1`, the “hERG current change (%, negative = inhibition) at 10uM” value is on record as -28.6%.

Regarding `COCC(=O)Nc1cccc(-c2ccc3nncn3n2)c1`, the “hERG current change (%, negative = inhibition) at 10uM” value came to 9.97%.

As for `Cc1nc2ncnn2c(C)c1CCC(=O)N1CCc2ccccc2C1`, the “hERG current change (%, negative = inhibition) at 10uM” value is on record as -63.4%.

`CC(=O)Nc1ccc(CN2CCC(Oc3ccc(C(=O)N4CCCC4)cc3)CC2)cc1`: the “hERG current change (%, negative = inhibition) at 10uM” value is given as -21.3%.

`CN1C(=O)OC(C)(C)C1=O`: the “hERG current change (%, negative = inhibition) at 10uM” value is -2.78%.

`O=C(NCc1ccc(-c2csnn2)cc1)C1CC1`: the “hERG current change (%, negative = inhibition) at 10uM” value amounted to 7.09%.

With `CC(=O)Nc1c2c(nn1-c1ccccc1C)CS(=O)C2` (stereo not drawn), the “hERG current change (%, negative = inhibition) at 10uM” value was 18.7%.

Take `CCSc1oc(-c2ccco2)nc1S(=O)(=O)c1ccccc1`: the “hERG current change (%, negative = inhibition) at 10uM” value is recorded as -12.8%.

For `CC1=NNC(=O)C1CCC(=O)N/N=C\c1ccccc1[N+](=O)[O-]` (stereo not drawn), the “hERG current change (%, negative = inhibition) at 10uM” value is reported as 0.38%.

As to `COc1ccc(N2CC(C(=O)OCC(=O)c3ccc(C)cc3)CC2=O)cc1` (stereo not drawn), the “hERG current change (%, negative = inhibition) at 10uM” value was 13.9%.

For `Cc1occc1C(=O)N1CCCC(Nc2ccc(F)cc2)C1` (stereo not drawn), the “hERG current change (%, negative = inhibition) at 10uM” value is on record as -3.68%.

With `Cc1cccc(C(=O)N2CCCC(CCC(=O)N3CCN(c4ccccn4)CC3)C2)c1` (stereo not drawn), the “hERG current change (%, negative = inhibition) at 10uM” value was -74.5%.

`O=C(Cc1ccccc1)NNC(=O)c1ccccc1C(=O)O`: the “hERG current change (%, negative = inhibition) at 10uM” value came to -5.66%.

Regarding `Cc1ccc(C(C(=O)NCc2ccco2)N(C(=O)CNC(=O)c2cccs2)c2ccc(C)cc2)cc1` (stereo not drawn), the “hERG current change (%, negative = inhibition) at 10uM” value was 27.3%.

`COc1ccc(NC(=O)CSc2nnc(-c3cccnc3)n2C)cc1`: the “hERG current change (%, negative = inhibition) at 10uM” value was 8.3%.

For `O=C(/C=C/c1cn(CC(O)CN2CCCCC2)c2ccccc12)c1cccs1` (stereo not drawn), the “hERG current change (%, negative = inhibition) at 10uM” value is -54.4%.

For the compound `O=C(c1ccccc1Oc1ccc(C(F)(F)F)cc1[N+](=O)[O-])N1CCOCC1`, the “hERG current change (%, negative = inhibition) at 10uM” value stood at 1.22%.

For `COc1ccc(C2C3=C(CC(C)(C)CC3=O)N(CC(=O)O)C3=C2C(=O)CC(C)(C)C3)cc1OC`, the “hERG current change (%, negative = inhibition) at 10uM” value is 2.83%.

As for `CC(Nc1nc(-c2ccccc2)nc2ccccc12)c1ccccc1` (stereo not drawn), the “hERG current change (%, negative = inhibition) at 10uM” value is recorded as 3.47%.

In the case of `COCC(C)NC(=O)CSc1nc2ccccc2n1CCc1ccccc1` (stereo not drawn), the “hERG current change (%, negative = inhibition) at 10uM” value worked out at -8.53%.

Turning to `COc1ccc2[nH]c3c(c2c1)CCN1C(=O)N([C@@H](C)C(=O)NC2CCN(Cc4ccccc4)CC2)C(=O)[C@]31C`, the “hERG current change (%, negative = inhibition) at 10uM” value is -48.8%.

Take `O=C(CNC(=O)C1COc2ccccc2O1)N/N=C/c1ccc([N+](=O)[O-])cc1` (stereo not drawn): the “hERG current change (%, negative = inhibition) at 10uM” value is recorded as -71.8%.

For the compound `CC1CCc2c(sc(NC(=O)CN3CCN(C(=O)c4ccco4)CC3)c2C#N)C1` (stereo not drawn), the “hERG current change (%, negative = inhibition) at 10uM” value was -41.5%.

`Cc1cc(C)n(C(C)CC(=O)Nc2ccc3c(c2)OCO3)n1` (stereo not drawn): the “hERG current change (%, negative = inhibition) at 10uM” value is recorded as 10.2%.

With `O=C(NCc1ccccc1)C1CCCN(c2ncnc3c2nc2n3CCCCC2)C1` (stereo not drawn), the “hERG current change (%, negative = inhibition) at 10uM” value was -69.1%.

In the case of `COc1ccccc1NS(=O)(=O)c1cc(NC(=O)c2[nH]c(C)c(C(C)=O)c2C)ccc1N1CCOCC1`, the “hERG current change (%, negative = inhibition) at 10uM” value was 0.128%.

For the compound `O=C(/C=C/c1ccccc1)N1CCN(c2ccc([N+](=O)[O-])c(N3CCOCC3)c2)CC1`, the “hERG current change (%, negative = inhibition) at 10uM” value is -54.3%.

As to `CCc1noc(C)c1C(=O)NC1CC(C)(C)Cc2c1cnn2-c1ccccc1` (stereo not drawn), the “hERG current change (%, negative = inhibition) at 10uM” value is reported as 5.9%.

Consider `CCCCn1c(SC(C)C(N)=O)nc2cc(C(=O)OC)ccc2c1=O` (stereo not drawn), for which the “hERG current change (%, negative = inhibition) at 10uM” value turned out to be -1.48%.

As to `CCOC(=O)c1ccc(NC(=O)COc2ccccc2CNCCc2ccccc2)cc1.Cl`, the “hERG current change (%, negative = inhibition) at 10uM” value is listed as -79.3%.

In the case of `S=C(NCCN1CCOCC1)Nc1ccc(Cl)cc1Cl`, the “hERG current change (%, negative = inhibition) at 10uM” value is given as -18%.

`O=C(c1ccc(-c2cccc(C(F)(F)F)c2)o1)N1CCCCCCC1`: the “hERG current change (%, negative = inhibition) at 10uM” value is given as -3.68%.

On to `Cc1ccnc(NC(c2cccnc2)c2ccc3cccnc3c2O)c1` (stereo not drawn), for which the “hERG current change (%, negative = inhibition) at 10uM” value is -22.5%.

For the compound `COc1ccc(N2CCN(C(=O)c3ccc4c(c3)CCN4S(=O)(=O)c3ccccc3)CC2)cc1`, the “hERG current change (%, negative = inhibition) at 10uM” value stood at -23.2%.

For `Br.Cc1nc2ncccn2c1-c1csc(Nc2ccc(S(N)(=O)=O)cc2)n1`, the “hERG current change (%, negative = inhibition) at 10uM” value is 0.703%.

As for `N#Cc1ccc(C(c2nnnn2CCc2ccccc2)N2CCCCCC2)cc1` (stereo not drawn), the “hERG current change (%, negative = inhibition) at 10uM” value is recorded as -26.3%.

With `O=C(NCc1cccc(OC(F)(F)F)c1)C1CCC(=O)N(Cc2cccc(F)c2)C1` (stereo not drawn), the “hERG current change (%, negative = inhibition) at 10uM” value is reported as -50.1%.

With `COc1cc(CN2CCN(CCc3ccccc3)C(CCO)C2)cc(OC)c1` (stereo not drawn), the “hERG current change (%, negative = inhibition) at 10uM” value is -63.5%.

For the compound `Cn1nc(C(F)(F)F)c(-c2ccccc2)c1NC(=O)CSCC(=O)O`, the “hERG current change (%, negative = inhibition) at 10uM” value amounted to 12.2%.

Regarding `C=CCNC(=O)c1onc(CS(=O)(=O)c2cc(C)cc(C)c2)c1C(=O)NCC=C`, the “hERG current change (%, negative = inhibition) at 10uM” value is on record as -8.18%.

Take `CN(C)C(=C(C#N)C#N)N1CCN(c2ccc(Cl)cc2)CC1`: the “hERG current change (%, negative = inhibition) at 10uM” value is -48.3%.

Consider `Cc1ccc(-c2nnc(SCC(=O)N/N=C/c3ccccc3C(=O)O)n2C2CCCCC2)cc1`, for which the “hERG current change (%, negative = inhibition) at 10uM” value is given as 11.1%.

Turning to `Cc1cc(C)n(-c2nc(NCCN(C)C)c3c4c(sc3n2)COC(C)(C)C4)n1`, the “hERG current change (%, negative = inhibition) at 10uM” value is recorded as -32.7%.

Consider `CCOC(=O)c1c(NC(=O)Cn2nc(C(F)(F)F)cc2C)sc2c1CCC2`, for which the “hERG current change (%, negative = inhibition) at 10uM” value is -4.65%.

Regarding `CCOc1ncccc1C(=O)N1CCN(C(c2ccccc2)c2ccccc2)CC1`, the “hERG current change (%, negative = inhibition) at 10uM” value is recorded as 5.75%.

(Values after article PMC4336329 (PLoS ONE, 2015).)
